# Measured values from ChEMBL document CHEMBL1157539, “Thousands of chemical starting points for antimalarial lead identification” (Nature, 2010).
# Test system: Plasmodium falciparum
# Experiment: GSK_TCMDC: Inhibition of Plasmodium falciparum 3D7 in whole red blood cells, using parasite LDH activity as an index of growth. Test compounds present at 2uM
# Assay type: functional
row,Structure (SMILES),Inhibition [%]
1,CO/C(=C\C=C\c1cc2cc(Cl)c(Cl)cc2[nH]1)C(=O)NC1CC2CCC(C1)N2C.Cl (configuration not stated),88
2,CC=CC(=O)N1CCN(c2nccc(-c3ccc(C(C)(C)C)cc3)n2)CC1,95
3,COc1ccc(CCNCc2cc3c(C(C)(C)C)nn(-c4ccc(Cl)cc4)c3[nH]c2=O)cc1OC,100
4,CN=c1nc(NN=Cc2ccccc2Cl)[nH]c(=Nc2cccc(C(F)(F)F)c2)[nH]1.Cl,84
5,N#Cc1ccc(N2CCN(Cc3cccc(-c4cccc(-c5nc6cc(F)ccc6[nH]5)c4)c3)CC2)nc1.O=C(O)C(F)(F)F,90
6,O=C(Nc1cccc(CN2CCCN(Cc3cccc(Cl)c3)CC2)c1)c1ccc(-c2ccccc2)cc1.O=C(O)C(F)(F)F,86
7,CC(C)(CNC(=O)C1CCN(CCOc2ccc(Cl)cc2)CC1)c1nc(-c2ccc(Cl)c(O)c2)c(-c2ccncc2)[nH]1.Cl,100
8,O=C(Nc1cccc(CN2CCN(Cc3cccc(O)c3)CC2)c1)c1ccc(Cl)c(Cl)c1.O=C(O)C(F)(F)F,100
9,NS(=O)(=O)c1ccc(CNC(=O)c2cnc3c(O)cccc3c2Nc2cccc(NC(=O)c3ccc(Cl)c(Cl)c3)c2)cc1.O=C(O)C(F)(F)F,97
10,Cl.N#Cc1cccc(C(O)C2CN(CCC3CCCCC3)CCC2(O)c2ccccc2)c1 (configuration not stated),98
11,Br.Cc1cc(F)ccc1Nc1nc(N(C)c2ccccc2)c2cccc(O)c2n1,92
12,O=C(Nc1ccc(C(=O)N2CCN(CCN3CCN(c4cccc(C(F)(F)F)c4)CC3)CC2)cc1)c1cc(Cl)cc(Cl)c1,100
